# In PubChem BioAssay (NCATS):
# Inconclusive results are not listed. Unmarked numbers belong to inactive results. Activity calls are given as the source filed them. Unless noted, calls come from the whole dose curve.
# Experiment: S16 Schwann cell PMP22 intronic element firefly luciferase assay (AID 624032; active = well fitted inhibition curve with a large enough effect; note: nearly all actives have a fitted effect of over 30% in size; note: potency is the fitted concentration of half-maximal effect;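 for activity change, negative = inhibition: plate controls were DMSO for no effect and PTC124 positive control mean for full effect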)
# Conditions: S16 rat Schwann cells, PMP22 element FLuc, 24 h; series mostly up to 57.5 µM; activity change, negative = inhibition: at the top concentration
# Procedure, shortened: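 Luciferase reporter of PMP22 intronic-element expression in stably transfected S16 rat Schwann cells, read by ONE-Glo luminescence after 24 h compound exposure at 37 C. Activity scaled between DMSO (0%) and positive-control PTC124; concentration-effect curves quality-classified.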
SMILES,"activity change, negative = inhibition [%]",Potency
C[C@H](CCCC(C)(C)O)[C@H]1CC[C@H]2[C@@H]3CC=C4C[C@@H](O)CC[C@]4(C)[C@H]3CC[C@]12C,0.238,
Cc1cc(C)c(NC(=O)C[C@H](CC(=O)O)c2cccc3ccccc23)c(C(=O)N2CCC3(CCCC3)CC2)c1,4.06,
CN(C)c1ccc(C(=C2C=CC(=[N+](C)C)C=C2)c2c(O)c(S(=O)(=O)[O-])cc3cc(S(=O)(=O)O)ccc23)cc1,,36.1 µM (active)
CC(C)OC(=O)Nc1ccc2nc(-c3cscn3)[nH]c2c1,-3.73,
CN(C)CCC=C1c2ccccc2C(C)(C)c2ccccc21,-23.9,
Cn1c(O)c(N=NC(N)=S)c2ccccc21,-19.2,
CC/C=C\C/C=C\C/C=C\C/C=C\C/C=C\C/C=C\CCC(=O)O,-1.82,
CC(C)CCC[C@@H](C)[C@H]1CC[C@H]2[C@@H]3CC[C@@H]4C[C@H](O)CC[C@]4(C)[C@H]3CC[C@]12C,-13.3,

# Experiment: S16 Schwann cell PMP22 intronic element beta-lactamase assay (AID 624044);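 note: 0% = DMSO and -100% = potassium clavulanate positive control; nearly all actives have a fitted effect of over 15% in size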
# Conditions: S16 rat Schwann cells, PMP22 element beta-lactamase FRET, 24 h; ratio activity, negative = inhibition: at 38.3 µM (top of the series) unless noted
# Procedure, shortened: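 Rat S16 Schwann cells with beta-Lac driven by a PMP22 intronic element, compound-treated 24 h at 37 °C. LiveBLAzer FRET B/G read: 460 nm normalized to potassium clavulanate vs DMSO; 535 nm FRET as viability; concentration-effect curves classified.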
row,SMILES,"ratio activity, negative = inhibition [%]"
1,NC(N)=O,0.531
2,CO/N=C(/C(=O)N[C@@H]1C(=O)N2C(C(=O)O)=C(COC(N)=O)CS[C@H]12)c1ccco1,0.236
3,CCC(C(=O)NC(N)=O)c1ccccc1 (configuration not stated),8.54
4,NC(=S)N=Nc1ccc(NN=C(N)N)cc1,-3.68
5,CCOC(=O)c1cc(-c2ccccc2)nc2ccc(C)cc12,4.28
6,O=C(O)[C@H]1C(=CCO)O[C@H]2CC(=O)N12,-34.7
7,C=Cc1ccc(S(=O)(=O)O)cc1,-7.16
8,CN(C)c1ccc(C(=C2C=CC(=[N+](C)C)C=C2)c2c(O)c(S(=O)(=O)[O-])cc3cc(S(=O)(=O)O)ccc23)cc1,1.14
9,C=CC[N+]1([C@H]2C[C@H]3[C@@H]4CC[C@H]5C[C@H](O)[C@@H](N6CCOCC6)C[C@]5(C)[C@H]4CC[C@]3(C)[C@H]2OC(C)=O)CCCC1,-0.444
10,C[C@H](CCC(=O)O)[C@H]1CC[C@H]2[C@@H]3CC[C@@H]4C[C@H](O)CC[C@]4(C)[C@H]3C[C@H](O)[C@]12C,1.95
11,O=P(O)(O)OC[C@H]1O[C@](O)(COP(=O)(O)O)[C@@H](O)[C@@H]1O,3.08
12,COc1ccc(C(=O)CCC(=O)O)c2ccccc12,-1.03
13,CN(C)CCC=C1c2ccccc2C(C)(C)c2ccccc21,-0.444
14,CC(C)(COP(=O)(O)OP(=O)(O)OC[C@H]1O[C@@H](n2cnc3c(N)ncnc32)[C@H](O)[C@@H]1OP(=O)(O)O)C(O)C(=O)NCCC(=O)NCCS (some centres not stated),1.27
15,CC(=O)N[C@@H]1C(O[C@H]2O[C@H](C(=O)O)C(O)[C@H](O)[C@H]2O)[C@H](O)[C@@H](CO)O[C@H]1O[C@@H]1C(C(=O)O)O[C@@H](O[C@H]2[C@H](O)[C@@H](CO)OC(O)[C@@H]2NC(C)=O)[C@H](O)[C@H]1O (some centres not stated),1.9
16,NC(=O)CC[C@@H]1NC(=O)[C@H](Cc2ccccc2)NC(=O)[C@H](Cc2ccc(O)cc2)NC(=O)[C@@H](N)CSSC[C@@H](C(=O)N2CCC[C@H]2C(=O)N[C@@H](CCCN=C(N)N)C(=O)NCC(N)=O)NC(=O)[C@H](CC(N)=O)NC1=O,-1.23
17,Cc1ncc[nH]1,-0.768

row,SMILES,"ratio activity, negative = inhibition [%]"
1,CCCCC[C@H](O)/C=C/[C@H]1[C@H](O)CC(=O)[C@@H]1C/C=C\CCCC(=O)O,-1.59
2,N#Cc1ccc2c(c1)N(CCCN1CCC(O)CC1)c1ccccc1S2,-13.2
3,CCCCCCCCCC(=O)NO,5.56
4,O=C(O)c1ccc(NC(=O)[C@H](Cc2ccc(O)cc2)NC(=O)c2ccccc2)cc1,6
5,COc1ccccc1N1CCN(CCCC(=O)c2ccc(F)cc2)CC1,-14.3
6,CC/C=C\C/C=C\C/C=C\C/C=C\C/C=C\C/C=C\CCC(=O)O,0.57
7,Cn1c(=O)c2c(ncn2CCOC(=O)C(C)(C)Oc2ccc(Cl)cc2)n(C)c1=O,-5.21
8,F[Si-2](F)(F)(F)(F)F,7.11
9,O=c1n(CC2CO2)c(=O)n(CC2CO2)c(=O)n1CC1CO1 (configuration not stated),-25.3
10,Cc1ncc(C[n+]2csc(CCOP(=O)(O)O)c2C)c(N)n1,-8.96
11,COc1ccc(/C=C/C(=O)O)cc1,1.76
12,CC12CCC(C1)C(C)(C)C2=O (configuration not stated),1.35
13,O=c1[nH]c(=O)n([C@H]2C[C@H](O)[C@@H](CO)O2)cc1/C=C/Br,-1.39
14,CN1C(=O)C[C@@H](C(=O)N[C@@H](Cc2cnc[nH]2)C(=O)N2CCC[C@H]2C(N)=O)NC1=O,-0.824
15,Cn1cc(NC(=O)c2cc(NC(=O)c3cc(NC=O)cn3C)cn2C)cc1C(=O)NCCC(=N)N,5.48
16,COC(=O)C(CN)c1c[nH]c2ccc(OC)cc12 (configuration not stated),0.76
17,CC(C)(C)CC(C)(C)c1ccc(OCCO)cc1,-12.4
